# Tests used:
# Assay type in all cases: functional
# Plasmodium falciparum [1] = test: GSK_TCMDC: Inhibition of Plasmodium falciparum 3D7 in whole red blood cells, using parasite LDH activity as an index of growth. Test compounds present at 2uM
# Plasmodium falciparum [2] = test: GSK_TCMDC: Inhibition of Plasmodium falciparum Dd2 in whole red blood cells, using parasite LDH activity as an index of growth. Test compounds present at 2uM
# HepG2 = test: GSK_TCMDC: Percent inhibition of human HepG2 cell line. Test compounds present at 10uM.
SMILES,Inhibition (Plasmodium falciparum [1]),Inhibition (Plasmodium falciparum [2]),Inhibition (HepG2)
CC(=O)Nc1ccc(C(=O)NC2CCN(c3ccnc4cc(Cl)ccc34)C2)cc1.O=C(O)C(F)(F)F (stereo not given),100%,100%,1%
O=C(NCCc1ccccc1)N(Cc1ccccc1-c1ccc(CNCCc2ccccc2)cc1)C1CCN(Cc2ccccc2)CC1.O=C(O)C(F)(F)F,97%,91%,99%
O=C(N[C@@H](CC1CCCCC1)C(=O)NC1CCCCC1)c1ccc(O)c(-c2cccc(C(F)(F)F)c2)c1,100%,95%,0%
Cc1cccc2nc(-c3ccc(-c4cccc(CN5CC(C)OC(C)C5)c4)s3)[nH]c12.O=C(O)C(F)(F)F (stereo not given),98%,79%,6%
COc1ccc(C2CC(=O)C3=C(C2)NC(C)=C(C(=O)OC2CCCC2)C3c2ccc(O)cc2)cc1OC (stereo not given),97%,92%,0%
Cc1cccc2nc(-c3ccc(-c4cccc(NC(=O)C(C)CN(C)C)c4)cc3)[nH]c12 (stereo not given),99%,61%,20%
CC(C)c1ccc(NC(=O)c2ccc(CN3CCCN(Cc4cccc(O)c4)CC3)cc2)cc1.O=C(O)C(F)(F)F,100%,58%,51%
CC(=O)Nc1ncc(C(=O)Nc2cccc(-c3ccc(-c4nc5ccccc5[nH]4)cc3)c2)s1,100%,66%,12%
Oc1cc(Nc2ccnc3cc(-c4ccc(CN5CCCCC5)o4)ccc23)c(Cl)cc1F,100%,81%,30%
CN1CCN(CCCN(Cc2csc(-c3ccc(CNCc4ccccc4)cc3)n2)C(=O)Nc2cc(Cl)cc(Cl)c2)CC1.O=C(O)C(F)(F)F,100%,45%,34%

# Source: ChEMBL document CHEMBL1157539, “Thousands of chemical starting points for antimalarial lead identification” (Nature, 2010)
